Laboratory results published in PubChem BioAssay AID1159580 (chemical genetic matrix, 2015).
In all, about 5,500 compounds went through this assay and about 2,000 (36%) were called active. Another 18% or so got no clear call; they are omitted. Rule as the data show it: active = normalized growth mostly below about 0.91 (no sharp cut-off); inconclusive = no clear call, values can overlap the other calls; inactive = mostly above about 0.92. Some of the results follow.

Experiment: chemical genetic growth profiling, strain panel (AID 1159580);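 also: tested at 20 µM; growth read once vehicle control cultures reached saturation at 30 °C; 1 = growth at the plate median or of vehicle wells; lower values mean less growth of the strain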
Conditions: S. cerevisiae deletion strains, growth OD

Measured: normalized growth

C[C@]12CCC3C(CC[C@H]4CC(=O)CC[C@]34C)C1CCC2=O (stereo partly specified)
active: locus YKR001C, strain vps1, hits give low values 0.86 | locus YLL026W, hits give low values 0.928 | locus YLR027C, strain aat2, hits give low values 0.875 | locus YLR039C, strain RIC1, hits give low values 0.504 | locus YLR221C, strain rsa3, hits give low values 0.796 | locus YLR262C, strain YPT6 (second series), hits give low values 0.471 | locus YLR262C, strain YPT6, hits give low values 0.487 | locus YLR320W, strain mms22, hits give low values 0.595 | locus YLR342W, strain FKS1 (second series), hits give low values 0.718 | locus YLR418C, strain cdc73, hits give low values 0.701 | locus YML032C, strain rad52, hits give low values 0.82 | locus YML120C, strain ndi1, hits give low values 0.853 | locus YMR058W, strain fet3, hits give low values 0.872 | locus YMR205C, strain PFK2, hits give low values 0.726 | locus YMR223W, strain ubp8, hits give low values 0.864 | locus YNL071W, strain lat1, hits give low values 0.563 | locus YNL250W, strain rad50, hits give low values 0.894 | locus YNL271C, strain bni1, hits give low values 0.893 | locus YNL298W, strain CLA4, hits give low values 0.821 | locus YNL307C, strain MCK1, hits give low values 0.723 | locus YNR052C, strain pop2, hits give low values 0.648 | locus YOL006C, strain TOP1, hits give low values 0.529 | locus YOR001W, strain rrp6, hits give low values 0.833 | locus YOR106W, strain vam3, hits give low values 0.766 | locus YOR184W, strain ser1, hits give low values 0.658 | locus YOR270C, strain vph1, hits give low values 0.634 | locus YPL051W, strain arl3, hits give low values 0.865 | locus YPL078C, strain atp4, hits give low values 0.886 | locus YPR163C, strain tif3, hits give low values 0.884
inactive: locus YJR066W, strain TOR1, hits give low values 0.881 | locus YKL009W, strain mrt4, hits give low values 0.906 | locus YKL068W, hits give low values 0.989 | locus YKL085W, strain MDH1 (second series), hits give low values 0.97 | locus YKL085W, strain MDH1, hits give low values 0.97 | locus YKL160W, strain elf1, hits give low values 0.95 | locus YKL190W, strain CNB1, hits give low values 0.98 | locus YKR026C, strain gcn3, hits give low values 1.02 | locus YKR091W, strain srl3, hits give low values 1.03 | locus YLL001W, strain dnm1, hits give low values 0.942 | locus YLL041C, strain sdh2, hits give low values 1.01 | locus YLR058C, strain SHM2, hits give low values 0.958 | locus YLR102C, strain apc9, hits give low values 0.992 | locus YLR113W, strain HOG1, hits give low values 0.923 | locus YLR258W, strain gsy2, hits give low values 0.92 | locus YLR268W, strain sec22, hits give low values 0.927 | locus YLR330W, strain CHS5, hits give low values 0.95 | locus YLR342W, strain FKS1, hits give low values 0.912 | locus YLR357W, strain rsc2, hits give low values 1.08 | locus YLR370C, strain arc18, hits give low values 0.972 | locus YLR371W, strain rom2, hits give low values 0.956 | locus YLR384C, strain iki3, hits give low values 1.04 | locus YML016C, strain PPZ1, hits give low values 0.988 | locus YML124C, strain tub3, hits give low values 0.996 | locus YMR078C, strain ctf18, hits give low values 0.966 | locus YMR125W, strain sto1, hits give low values 1.02 | locus YMR129W, hits give low values 0.929 | locus YMR231W, strain pep5, hits give low values 0.99 | locus YMR307W, strain GAS1, hits give low values 0.771 | locus YNL067W, strain RPL9B, hits give low values 0.985 | locus YNL183C, strain NPR1, hits give low values 0.876 | locus YNL209W, strain ssb2, hits give low values 0.991 | locus YNL233W, strain BNI4, hits give low values 0.902 | locus YNL248C, strain rpa49, hits give low values 0.908 | locus YNL322C, strain KRE1 (second series), hits give low values 0.977 | locus YNL322C, strain KRE1, hits give low values 0.99 | locus YNR049C, strain mso1, hits give low values 1.02 | locus YOL012C, strain htz1 1.71 | locus YOL147C, strain pex11, hits give low values 0.975 | locus YOR061W, strain CKA2, hits give low values 0.923 | locus YOR069W, strain VPS5, hits give low values 1 | locus YOR070C, strain gyp1, hits give low values 0.946 | locus YOR080W, strain dia2, hits give low values 1.02 | locus YOR083W, strain WHI5, hits give low values 0.904 | locus YOR136W, strain idh2, hits give low values 0.994 | locus YOR144C, strain elg1, hits give low values 0.954 | locus YOR231W, strain MKK1, hits give low values 0.901 | locus YOR265W, strain rbl2, hits give low values 0.997 | locus YOR290C, strain snf2, hits give low values 0.932 | locus YOR316C, strain cot1, hits give low values 0.981 | locus YPL106C, strain sse1, hits give low values 1.14 | locus YPL240C, strain hsp82, hits give low values 0.936 | locus YPL256C, strain CLN2, hits give low values 0.887 | locus YPR119W, strain clb2, hits give low values 1.01 | locus YPR141C, strain kar3, hits give low values 1 | locus YPR167C, strain met16, hits give low values 0.921 | strain wtn01, hits give low values 0.944
